# Screening data deposited in PubChem BioAssay by several laboratories.
# In the library only some 3.7% were active in any assay of this set; here they are far more common.
# PfHsp90 set2 = growth inhibition of yeast expressing Plasmodium Hsp90; S. cerevisiae expressing PfHsp90, BacTiter-Glo ATP, 48 h; yeast lacking PDR1 and PDR3 efflux regulators; inhibition, % at 9.4 µM; 310,000 compounds, 0.32% hits; AID 504621;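 active means every replicate shows inhibition above about 80%, whatever the replicate mean, limit read from the data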;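 further: 0% = DMSO neutral controls and 100% = 20 µM radicicol positive controls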
# TIM10 inh = TIM10 yeast growth inhibition; S. cerevisiae TIM10 strain growth, BacTiter-Glo luminescence, 24 h; AID 463195; inhibition, % at 10 µM; 330,000 compounds, 1.4% hits;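 active means inhibition of 40% or more at the single tested concentration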;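 further: wild-type TIM10 isogenic control strain grown at permissive 25 °C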
# Rce1 inh = blocks yeast Ras-converting enzyme; Q03530; yeast membranes, quenched prenylated peptide cleavage fluorescence; calls only; 290,000 compounds, 0.27% hits; AID 2563;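 active means fall in fluorescence gain of 50% or more versus controls, with final raw signal at or below 3038400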;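 further: plate controls were neutral control wells for no effect and wells lacking membranes for full effect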
# Target sequence (Q03530 whole entry, looked up): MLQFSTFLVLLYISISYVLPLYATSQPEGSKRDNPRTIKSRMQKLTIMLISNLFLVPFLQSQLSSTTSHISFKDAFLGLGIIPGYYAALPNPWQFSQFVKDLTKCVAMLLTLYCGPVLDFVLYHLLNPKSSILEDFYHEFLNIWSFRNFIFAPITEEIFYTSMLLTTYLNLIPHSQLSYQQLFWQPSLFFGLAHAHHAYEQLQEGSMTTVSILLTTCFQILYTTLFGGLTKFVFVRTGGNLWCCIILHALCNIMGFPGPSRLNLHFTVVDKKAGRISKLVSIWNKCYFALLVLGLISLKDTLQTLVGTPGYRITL
# tim23-1 inh = inhibits growth of tim23-1 mutant yeast. S. cerevisiae tim23-1 growth, BacTiter-Glo luminescence, 24 h. inhibition, % at 20 µM. 330,000 compounds, 1.3% hits. AID 463212;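 active means growth inhibition of the mutant yeast at or above 50%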;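 further: temperature-sensitive mutant grown at 25 °C; plate controls were DMSO-treated mutant yeast for no effect and medium wells lacking yeast for full effect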
# tim10-1 inh = tim10-1 yeast growth inhibition | S. cerevisiae tim10-1 ts strain growth, BacTiter-Glo, 24 h | inhibition, % at 20 µM | AID 463190 | 330,000 compounds, 2.2% hits;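 active means inhibition of at least 40%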;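 further: mutant grown at 25 °C; 0% = DMSO wells with yeast and 100% = wells holding no yeast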
# tim10-1 confirm = tim10-1 yeast growth inhibition, confirmed; shares compounds with tim10-1 inh; S. cerevisiae tim10-1 ts strain growth, BacTiter-Glo, 24 h; inhibition, % at 20 µM; 7,400 compounds, 56% hits; AID 463213;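 active means inhibition of yeast growth at or above a set limit in either of two repeat tests at 20 µM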;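 further: tim10-1 mutant grown at permissive 25 °C to find synthetic lethal compounds; 0% = DMSO yeast wells and 100% = medium wells without yeast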
# tim10 confirm = TIM10 yeast growth inhibition, confirmed; inhibition, % at 10 µM; S. cerevisiae tim10 strain growth, BacTiter-Glo luminescence, 24 h; AID 463215; shares compounds with TIM10 inh; 4,600 compounds, 63% hits;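 active means inhibition of yeast growth at or above a set limit in either of two replicates at 10 µM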;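 further: this counterscreen used the strain with wild-type TIM10; 0% = yeast with DMSO and 100% = medium wells lacking yeast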
# tim23-1 conf = confirmation of tim23-1 mutant yeast growth inhibitors; shares compounds with tim23-1 inh; S. cerevisiae tim23-1 growth, BacTiter-Glo luminescence, 24 h; inhibition, % at 20 µM; 4,400 compounds, 83% hits; AID 463218;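 active means inhibition above about 39% in either of two replicate wells at 20 µM, limit read from the data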;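 further: temperature-sensitive tim23-1 mutant grown at 25 °C; 0% = DMSO wells with yeast and 100% = medium wells without yeast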
# Starred values were filed as active, the others as inactive; i = inactive; nt = no result shown.
SMILES,PfHsp90 set2,TIM10 inh,Rce1 inh,tim23-1 inh,tim10-1 inh,tim10-1 confirm,tim10 confirm,tim23-1 conf
COCCNC(=O)CN(Cc1ccccc1)S(=O)(=O)c1ccc2nc(C)sc2c1,-6.2,12.4,i,20.8,2.5,nt,nt,nt
CC(C)=CCc1c2c(c3occ(-c4ccc(O)cc4)c(=O)c3c1O)C=CC(C)(C)O2,-30.6,14.3,i,23.6,25.7,nt,nt,nt
Clc1ncnc2scc(C3COc4ccccc4O3)c12 (configuration not stated),6.5,29.9,i,51.5*,52.7*,31.4,nt,30.5
Cc1c(C(=O)Nc2ccc3c(c2)OCO3)sc2ncn(CC(=O)N3CC(C)CC(C)C3)c(=O)c12 (configuration not stated),-12.3,4.5,i,3.3,0.5,nt,nt,nt
O=C(OC(C(=O)NCc1ccc(F)cc1)c1ccccc1)c1ccco1 (configuration not stated),-18.3,-16.3,i,7.5,-0.1,nt,nt,nt
N#C/C(=C\c1c(F)cccc1Cl)C(=O)NC1CC1,-45.0,60.9*,i,85.1*,73.7*,61.2*,66.0*,81.0*
Fc1cccc(-c2cc3nc4c(c(N5CCOCC5)n3n2)CCCC4)c1,nt,29.3,i,40.9,-1.3,nt,nt,nt
Nc1nc(Nc2ccc(Cl)cc2)nc2ccccc12,35.5,68.5*,i,57.9*,67.3*,57.1*,67.4*,55.0*
O=C(N/N=C/c1ccccn1)c1sc2ccccc2c1Cl,-69.9,17.0,i,75.7*,47.6*,41.0*,nt,63.8*
Cc1cccc(NCc2cc(Cl)cc(Cl)c2O)n1,-11.7,29.3,i,52.1*,42.6*,27.0,nt,56.0*
Cn1cccc1/C=N/n1c(-c2ccc(C(C)(C)C)cc2)n[nH]c1=S,nt,37.2,i,53.7*,44.0*,28.6,nt,48.5*
Cc1ccccc1N=Cc1c(O)n(-c2nccs2)c(=O)c2ccccc12,-21.1,47.1*,i,59.4*,47.9*,47.0*,45.6*,56.0*
CCc1noc(C)c1C(=O)NNC(=O)COc1ccccc1C,6.9,-3.2,nt,-10.4,-13.8,nt,nt,nt
COc1cccc(C(=O)Nc2ccc(-n3nncc3C(C)(C)C)cc2)c1,nt,22.4,i,31.0,34.0,nt,nt,nt
Nc1cccc(-n2nnnc2CN2CCOCC2)c1,5.7,-15.0,i,8.2,21.9,nt,nt,nt
N/C(=N\OC(=O)c1ccco1)c1ccc(Br)cc1,-26.9,55.8*,i,61.6*,58.2*,53.7*,50.6*,76.2*
Cc1ccc(S(=O)(=O)Nc2ccc(Br)cc2/C=N/n2cnnc2)cc1,-6.6,26.5,i,76.6*,41.4*,35.1*,nt,72.0*
O=S(=O)(c1ccccc1)c1ncc(C(F)(F)F)cc1Cl,-10.1,23.3,i,52.7*,45.9*,22.4,nt,51.5*
Cc1ccc(C(=O)Oc2oc(-c3ccco3)nc2C=Nc2ccc(Cl)cc2)cc1,13.3,36.6,i,50.4*,49.6*,35.3*,nt,66.5*
CN1/C(=C\C(=O)Nc2ccc(F)cc2)C(C)(C)c2ccccc21,9.8,47.6*,i,67.9*,45.4*,48.8*,-20.6,71.6*
O=C1c2cccc3c([N+](=O)[O-])ccc(c23)C(=O)N1c1ccccn1,13.1,77.3*,i,79.5*,93.8*,89.5*,-7.6,76.8*
O=C(OC1CCCCC1)c1ccc(NC(=O)c2ccco2)cc1,16.9,23.2,i,53.6*,44.2*,29.9,nt,70.2*
O=c1[nH]cnc2c1ccn2C1OC(CO)C(O)C1O (configuration not stated),-32.9,nt,nt,nt,nt,nt,nt,nt
COC(=O)c1cc2c(=O)n3ccccc3nc2n(Cc2cccnc2)c1=N,nt,-29.2,i,8.8,6.6,nt,nt,nt
C/C(=N\Nc1cc(C)nc(-c2ccccc2O)n1)c1ccccc1,-37.6,18.0,i,5.1,21.7,nt,nt,nt
SMILES,PfHsp90 set2,TIM10 inh,Rce1 inh,tim23-1 inh,tim10-1 inh,tim10-1 confirm,tim10 confirm,tim23-1 conf
O=C(Nc1nc(=S)ss1)c1c(F)cccc1F,20.9,-6.9,i,3.6,-5.4,nt,nt,nt
CN(c1ccc(O)cc1)c1nc(-c2cccs2)cs1,-2.0,63.6*,i,71.7*,48.9*,43.6*,57.2*,52.1*
O=C(OCC(=O)N1CCOCC1)c1c(Cl)ccc(Cl)c1Cl,13.4,22.7,i,4.8,12.3,nt,nt,nt
COc1ccccc1NC(=S)Nc1ccc2cn[nH]c2c1,-6.3,5.6,i,22.0,-6.7,nt,nt,nt
Cc1ccc(C(c2cc(Cl)c3cccnc3c2O)N2CCN(C)CC2)cc1 (configuration not stated),106.6*,8.4,i,55.1*,41.0*,24.6,nt,79.7*
Oc1ccc(Cl)cc1-c1cc(-c2ccccc2)n[nH]1,4.4,55.5*,i,60.0*,42.8*,35.6*,58.2*,21.6
CCOC(=O)/C(=C/c1ccc(OC(=O)c2ccccc2)cc1)C(C)=O,106.1*,76.8*,i,88.8*,46.6*,64.3*,-19.7,52.6*
COc1ccccc1C1CCN(C(=O)c2ccccc2)CC1,0.0,12.5,i,3.0,1.1,nt,nt,nt
Cc1ccc(Cl)cc1NS(=O)(=O)N1CCOCC1,-6.6,4.4,i,4.4,0.5,nt,nt,nt
NS(=O)(=O)c1ccc(NC2=CC(c3ccc([N+](=O)[O-])cc3)N(c3ccc(S(N)(=O)=O)cc3)C2=O)cc1 (configuration not stated),-9.0,-12.8,i,-26.8,4.1,nt,nt,nt
Cc1occc1C(=O)N(Cc1nc(-c2ccccc2)no1)C(C)C,-10.5,-6.6,i,19.6,23.0,nt,nt,nt
Cc1csc(NC(=O)c2cc3c(s2)CCCC3)n1,-46.4,36.0,i,49.9,35.6,nt,nt,nt
CCOC(=O)N1CCN(CC(=O)Nc2ccccc2C(=O)Nc2ccccc2)CC1,-4.2,-1.2,nt,19.7,16.4,nt,nt,nt
CCOC(=O)CSc1nc(=O)n2cccc(C)c2n1,7.8,4.0,i,-10.5,-11.0,nt,nt,nt
CC(=O)C(=Cc1cn(-c2ccccc2)nc1-c1ccccc1)C(C)=O,-10.2,56.8*,i,82.4*,67.1*,68.0*,52.6*,83.2*
NC(=S)N/N=C/c1coc2ccc(Cl)cc2c1=O,-178.6,22.1,i,81.7*,54.5*,16.5,nt,80.2*
COc1ccc(O)c(-c2cc(-c3cccs3)[nH]n2)c1,-9.6,36.8,i,64.0*,42.8*,16.1,nt,69.2*
O=C(O)c1cccc(N2C(=O)c3cc4cccc(Br)c4cc3C2=O)c1,-85.6,-20.9,i,50.0,5.1,nt,nt,23.8
